Most compounds without a hit are left out; they make up all but 19% or so of the library.
ELG1 DNA repair – inhibitors of ELG1-dependent DNA repair in HEK293T cells; Potency, µM (series often up to 46.1 µM), for the others: at the highest dose activity change, negative = inhibition, actives largely listed as inhibitors; AID 504467; HEK293T ELG1-luciferase reporter, luminescence, 16 h; DNA damage induced by 5-fluorouridine; 330,000 tested, 2.3% active; note: potency is the fitted concentration of half-maximal effect; nearly all actives have a fitted effect of over 55% in size
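Quantitative HTS, concentration-response format. 2,000 cells/well co-treated with 5-fluorouridine and compound, 16 hr in 5% CO2 at 37 °C; ONE-Glo luminescence read after 30 min.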
IL-1B inflam inh – blocks inflammasome-driven IL-1 beta release. 360,000 tested, 4.7% active. AID 743279. activity change, % at 57.5 µM. THP-1 LPS/ATP IL-1B secretion, AlphaLISA, 16 h; stronger effect = lower value; in the data active = activity change below about -50%; inconclusive = mostly about -30% to -49%
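THP-1 cells pretreated 1 hr with compounds (up to 57.5 uM final), then stimulated with LPS (250 ng/mL final) plus ATP (1.25 mM final); secreted IL-1B measured by AlphaLISA after 16 hr, decreased signal indicating inhibition.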
DT40 TDP1 CPT – DT40-hTDP1 cell growth loss with CPT. AID 686979. 420,000 tested, 12% active. chicken DT40 Tdp1-/-;hTDP1 cells + 20 nM CPT, ATP luminescence, 48 h. Potency, µM (titrated, usually from 46.2 µM), for inactives: top-dose activity change, negative = growth inhibition, hits mostly inhibitors; note: potency is the fitted concentration of half-maximal effect; nearly all actives have a fitted effect of over 55% in size
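Chicken DT40 Tdp1-/- cells stably complemented with human TDP1 were seeded at 400 cells/well in medium containing 20 nM camptothecin, exposed to pin-transferred compounds, and grown at 37 °C for at least 48 hr. Viability was read as ATP luminescence.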
TDP1 cell noCPT – qHTS for Inhibitors of human tyrosyl-DNA phosphodiesterase 1 (TDP1): qHTS in cells in absence of CPT | DT40 Tdp1-/- hTDP1 cells, no CPT, ATP luminescence, 48 h | Potency, µM (top dose mostly 46.2 µM), for inactives: at the highest dose activity change, negative = growth inhibition, most hits filed as inhibitors | 420,000 tested, 15% active | AID 686978, 2013; note: potency is the fitted concentration of half-maximal effect; nearly all actives have a fitted effect of over 55% in size
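Luminescent ATP content (CellTiter-Glo) served as the growth readout. Knockout chicken DT40 cells expressing human TDP1 were exposed to compounds without camptothecin for a minimum 48 hr at 37 °C.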
HT1080-NT tox – kills 2HG-producing HT-1080-NT fibrosarcoma cells | 360,000 tested, 1.6% active | Potency, µM (series often up to 46.1 µM), without a hit: at the highest dose activity, negative = less viability, actives largely listed as cytotoxic | HT-1080-NT fibrosarcoma viability, CellTiter-Glo ATP luminescence, 48 h;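 note: NT is the 2HG producing partner of a matched IDH1 knockdown line; potency is the fitted concentration of half-maximal effect; 0% = DMSO-treated cells and -100% = media-only wells without cells; nearly all actives have a fitted effect of over 55% in size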
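Luminescent CellTiter-Glo readout after 48 hours of compound exposure at 37 degrees C defined viability of HT-1080-NT cells. Activity was normalized to DMSO wells and cell-free media wells; concentration-response curves were fitted and assigned curve classes.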
HT1080 IDH1KD tx – toxicity to HT-1080 IDH1 knockdown cells (counter line) | HT-1080 IDH1 knockdown viability, ATP luminescence, 48 h | Potency, µM (doses to about 46.1 µM), without a hit: at the top dose activity, negative = toxicity, hits mostly cytotoxic | 360,000 tested, 2% active;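 note: potency is the fitted concentration of half-maximal effect; 0% = DMSO wells and -100% = cell-free medium wells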
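In this qHTS, HT-1080 cells depleted of IDH1 are exposed for 48 h at 37 °C to compound titrations. Toxicity is scored from CellTiter-Glo luminescence, with DMSO as full viability and medium alone as none.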
* hit, by the source's call; i = inactive; ? = inconclusive; nt = not tested or not shown; ! = a repeat was not active; [ ] = dose if it differs, or a comment. Unless noted, calls come from the whole dose curve; as a rule, active = well fitted curve in the direction sought with a large enough effect; inconclusive = small, poorly fitted or top-dose-only effect, or another doubt; inactive = no such curve, though single readings can be large; an effect the other way counts as inactive or inconclusive. Unless noted, % is set by controls: 0 for no effect and ±100 for the full control effect.

SMILES	ELG1 DNA repair	IL-1B inflam inh	DT40 TDP1 CPT	TDP1 cell noCPT	HT1080-NT tox	HT1080 IDH1KD tx
COc1ccc(-c2cc(-c3ccc(OC)cc3)[nH]n2)cc1	?	-23.4	?	?	19.7%	?
COc1cc(NC(=O)c2cc3ccccc3o2)ccc1NC(=O)c1ccco1	?	-26.6	-3.8%	-28.4%	-5.8%	0.6%
COc1ccc(CCNC(=O)c2ccc(Cn3c(=O)c4ccccc4n(Cc4cccc(Cl)c4)c3=O)cc2)cc1OC	nt	nt	20.6µM*	10.3µM*	nt	nt
c1cncc(CSc2ccc(-c3cccs3)nn2)c1	11.7%	-60.5*	-28.8%	?	-25.7%	?
CC(=O)Nc1cc[n+](C(C)C(=O)c2ccc(Cl)cc2)cc1 (stereo not given)	-19.2%	21.3	16.4µM*	16.4µM*	0.8%	-13.0%
COc1ccc(-n2c(=O)cnc3cnc(N4CCOCC4)nc32)cc1	nt	nt	?	-22.2%	nt	nt
Cc1ccc(C2=N/C(=C\N3CCCCC3)C(=O)O2)cc1	?	-63.4*	-17.8%	-27.9%	3.0%	2.3%
CC(=O)Nc1cc(OC(C)=O)c2nonc2c1OC(C)=O	?	4.8	?	18.4µM*	6.31µM*	3.55µM*
O=C(COc1ccc(Cl)cc1Br)Nc1ccncc1	?	?	?	10.3µM*	-14.3%	-16.6%
Cc1cc(C)cc(NC(=O)CCc2nnc3n(CC(C)C)c(=O)c4ccccc4n23)c1	nt	nt	-19.3%	-24.0%	nt	nt
Cc1noc(/C=C/c2ccccc2F)c1S(=O)(=O)N1CCC(C(=O)Nc2ccc(C#N)cc2)CC1	nt	nt	11.6µM*	8.2µM*	nt	nt
COc1ccc(NC(=O)c2cc(S(=O)(=O)N3CCc4ccccc43)cn2C)cc1	-23.3%	-1.4	10.3µM*	?	2.0%	-9.1%
CCOC(=O)N1CCC(N(CCOC)C(=O)Nc2ccc(Cl)c(Cl)c2)CC1	?	-62.8*	18.4µM*	10.3µM*	5.2%	-26.9%
CCOC(=O)C1=C(COC(=O)CNS(=O)(=O)c2ccc(C)c(C)c2)NC(=O)NC1C (stereo not given)	nt	15.7	-8.4%	-1.9%	2.7%	9.7%
COc1ccc(O)c(CN2CCCC(N3CCN(c4ccc(F)cc4)CC3)C2)c1 (stereo not given)	-12.7%	-3.0	?	?	0.4%	7.4%
COc1ccc(N(CC(=O)Nc2cc(C)cc(C)c2)S(=O)(=O)c2ccccc2[N+](=O)[O-])c(OC)c1	-5.4%	0.8	?	-24.4%	3.8%	16.0%
COc1ncc2nc(C)c(=O)n(Cc3ccc(F)cc3)c2n1	nt	nt	-5.5%	-11.7%	nt	nt
CC1CCN(c2ccc3c(c2)S(=O)(=O)c2cccc(C(=O)NCc4ccc(F)cc4)c2C3=O)CC1	-26.5%	50.1	?	?	-18.4%	-8.0%
O=C(/C=C/Sc1ccccc1)c1ccc(Cl)cc1	-11.5%	-99.0*	?	16.4µM*	?	7.94µM*
Cc1ccc(CSc2nncn3c2cc2sccc23)cc1	nt	nt	-10.2%	-14.6%	nt	nt
CN(C)c1ccc(NC(=O)CCSc2nc(-c3ccco3)cc(C(F)(F)F)n2)cc1	nt	nt	?	18.4µM*	nt	nt
CCOc1ccc(Cl)cc1-c1cc(C(=O)Nc2ccc(F)cc2)[nH]n1	nt	-21.1	?	16.4µM*	?	?
Cn1c(OCc2cccnc2)nc2c1c(=O)n(Cc1ccccc1)c(=O)n2C	-10.3%	12.4	?	18.4µM*	-1.9%	-4.7%
Cc1ccc(N(Cc2ccccc2)C(=O)c2cc(S(=O)(=O)N3CCOCC3)ccc2Cl)cc1	-7.9%	?	11.6µM*	7.31µM*	-21.1%	-17.3%
O=C(CNc1ccc2ccccc2c1)N/N=C/c1ccccn1	-19.9%	40.8	?	18.4µM*	-25.4%	-27.7%
SMILES	ELG1 DNA repair	IL-1B inflam inh	DT40 TDP1 CPT	TDP1 cell noCPT	HT1080-NT tox	HT1080 IDH1KD tx
CC(/C=N/n1c(-c2ccco2)n[nH]c1=S)=C\c1ccco1	20.1%	0.1	-13.7%	4.3%	8.4%	12.9%
Nc1nc(NCc2ccc(Cl)c(Cl)c2)c2[nH]cnc2n1	nt	nt	?	12.6µM*	nt	nt
COc1ccc(N(CC(=O)Nc2ccc(S(=O)(=O)N3CCOCC3)cc2)S(=O)(=O)c2ccccc2)cc1	-29.8%	0.4	16.4µM*	18.4µM*	-1.5%	0.5%
COC(=O)c1ccc(Cl)c(NC(=O)CN(c2ccc(OC)cc2)S(=O)(=O)c2ccccc2)c1	nt	11.2	?	?	1.3%	5.0%
COCc1c(C(=O)NC2CCOC(C)(C)C2)cnn1-c1nccc(-c2cccs2)n1 (stereo not given)	nt	nt	9.8%[9.04 µM]	-15.2%	nt	nt
CCOC(=O)c1c(-c2ccccc2)oc2ccc(N(C(C)=O)S(=O)(=O)c3ccc(C)cc3)cc12	nt	nt	8.2µM*	10.3µM*	nt	nt
CCCOc1ccc(N2C(=O)CC(NCC#N)C2=O)cc1 (stereo not given)	0.1%	-1.2	4.2%	-11.3%	22.9%	22.3%
Cn1c2ccccc2c(=O)c2ccc(C#CC3(O)CCCCC3)cc21	?	-53.8*	13µM*	10.3µM*	?	?
O=C(COC(=O)/C=C/c1cccc(Br)c1)Nc1ccc(Cl)cn1	nt	30.8	-6.9%	-17.0%	-1.9%	-0.1%
CCOC(=O)c1c(C)oc2ccc(NS(=O)(=O)c3ccc(C(=O)O)cc3)cc12	12.0%	8.7	19.6%	-8.3%	8.9%	11.3%
O=C(CSc1nnc(CNC(=O)c2c(F)cccc2Cl)o1)NCc1ccc(F)cc1	0.2%	24.9	?	-32.5%	-19.2%	-22.7%
O=C(CSc1nnc(-c2ccco2)o1)c1ccc[nH]1	?	-3.7	-17.8%	?	4.0%	1.5%
COc1cccc(/C=C/C(=O)Nc2ccc(N3CCOCC3)cc2)c1OC	?	-12.8	8.3%	?	-10.8%	-9.5%
CCC1C(=O)NCCN1Cc1ccc2c(c1)CN(Cc1cccc(OC)c1OC)CCO2 (stereo not given)	nt	nt	0.731µM*	-19.2%	nt	nt
CC(=O)n1cc([C@H]2C=C(C(=O)N3CCN(Cc4ccccc4)CC3)O[C@@H](OCCCCO)C2)c2ccccc21	-6.3%	-8.9	?	?	-13.9%	0.0%
Clc1ccccc1N=Nc1ccccn1	nt	2.3	-19.3%	-8.2%	8.1%	?
